# PubChem BioAssay AID743316 (Broad Institute, 2014)
# Potency and affinity values are given separately. A number with no mark means an inactive call. The source made the active and inactive calls. How the calls were made is not given here.
# Settings: HEK293 cytotoxicity, plate reader; series mostly up to 26 µM; activity change, negative = cytotoxicity: at the top concentration
SMILES,"activity change, negative = cytotoxicity",outcome
S=c1[nH]c2cccc(Cl)c2n1CCOc1ccccc1,-3.5%,–
COc1ccc(OCCn2cnc3ccccc32)cc1,1.18%,–
CS(=O)(=O)c1ccc(OCCn2cnc3ccccc32)cc1,-4.02%,–
Cc1ccccc1OCCn1cnc2ccccc21,0.81%,–
CSc1nc2ccccc2n1CCOc1cc(C)ccc1C(C)C,-2.02%,–
CCSc1nc2ccccc2n1CCOc1ccccc1,-3.94%,–
Cc1cccc(OCCn2cnc3ccccc32)c1,0.448%,–
Clc1ccc(OCCn2cnc3ccccc32)cc1,-3.98%,–
Cc1ccc(OCCn2cnc3cc(C)c(C)cc32)cc1,4.94%,–
Cc1ccc(OCCn2cnc3ccccc32)c(C)c1,-3.05%,–
Fc1ccc2c(c1)[nH]c(=S)n2CCOc1ccccc1,-9.9%,–
Cc1cccc(OCCn2c(=S)[nH]c3c(F)cccc32)c1,–,inactive
Cc1cccc(OCCn2c(=S)[nH]c3ccccc32)c1,-9.77%,–
CCCc1nc2ccccc2n1CCOc1ccccc1,-1.9%,–
COc1ccccc1OCCn1c(=S)[nH]c2ccccc21,6.22%,–
CC(C)Oc1ccc(OCCn2c(=S)[nH]c3ccccc32)cc1,-4.94%,–

SMILES,"activity change, negative = cytotoxicity",outcome
FC(F)(F)c1cccc(OCCn2cnc3ccccc32)c1,-20.5%,–
OCc1nc2ccccc2n1CCOc1ccccc1,4.92%,–
CC(C)Oc1ccc(OCCn2cnc3ccccc32)cc1,-11.5%,–
Cc1ccc(C(C)C)c(OCCn2c(=S)[nH]c3ccccc32)c1,-6.34%,–
CCCCc1nc2ccccc2n1CCOc1ccccc1,2.48%,–
Cc1cc2ncn(CCOc3ccccc3)c2cc1C,-13.7%,–
Cc1ccc2c(c1)[nH]c(=S)n2CCOc1ccccc1,-7.88%,–
Fc1ccc(OCCn2c(=S)[nH]c3ccccc32)cc1,3.96%,–
CCc1nc2ccccc2n1CCOc1ccccc1,0.75%,–
CSc1nc2ccccc2n1CCOc1ccc(C)cc1,3.08%,–
O=S(=O)(c1ccc(OCCn2cnc3ccccc32)cc1)N1CCOCC1,-5.74%,–
Clc1ccccc1OCCn1cnc2ccccc21,1.94%,–
Clc1ccc(OCCn2cnc3ccccc32)c(Cl)c1,-8.49%,–
Fc1cccc2c1[nH]c(=S)n2CCOc1ccccc1,-1.06%,–
COc1cccc(OCCn2cnc3ccccc32)c1,-6.92%,–
